Measurements taken from PubChem BioAssay.

Assay: optical density shifts of acrAB sulA E. coli – strain DRC41, OD650, 48 h, E. coli filamentation inducer project, primary screen (AID 1152);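 note: E. coli MC1000 strain DRC41 lacking acrAB efflux pump and sulA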
Details: higher = more signal, called active from +8 up or from −8 down

z-score, inactive:
CO[C@H]1COC(=O)[C@H](CCSC)NC(=O)CC=C[C@@H](C)[C@H](OC)COC(=O)[C@@H](OCc2ccccc2)C=C[C@@H]1C 0.319
COC(=O)[C@H](C)NC(=O)CCC1CC(OC(=O)NCCc2ccc(F)cc2)CC2(CCCC(COC(=O)NCCc3ccccc3OC)O2)O1 (stereo partly specified) 0.121
CC(C)CN1CCc2nc(-c3ccccc3)c3c(c2C1)CO[C@@H](C)C3 0.696
CC(C)[C@@H](OCc1ccccc1)[C@H](C)CON=C1[C@H]2CCn3c(=O)n(-c4ccccc4)c(=O)n3[C@H]2[C@H](O)[C@@H]2O[C@H]12 0.352
CON=C(C)CCN1CCc2nc(-c3ccccc3)c(-c3ccccc3)cc2C1 -0.944
COc1ccc(OC[C@H]2CN3[C@@H](CC[C@@H](C)[C@@H]3c3ccc(Br)cc3)C(=O)O2)cc1 -0.228
O=C(NN=C1C[C@@H](O)[C@@H](O)[C@@H]2[C@@H]3C(=O)N(c4ccc(F)cc4F)C(=O)[C@@H]3CC[C@H]12)OCc1ccccc1 0.342
COC(=O)[C@H](C)NC(=O)CCC1CC(OC(=O)NCc2cccc3ccccc23)CC2(CCCC(COC(=O)NCc3ccccc3)O2)O1 (stereo partly specified) -0.249
O=C1C2=CC[C@H]3C(=O)N(C4CCCCC4)C(=O)[C@H]3[C@H]2[C@H](O)[C@@H]2O[C@H]12 -1.95
C#CCCCON=C1C[C@@H](O)[C@@H](O)[C@@H]2[C@@H]3C(=O)N(C[C@@H]4CCCO4)C(=O)[C@@H]3CC[C@H]12 -0.25
O=C1[C@H]2CCn3c(=O)n(-c4ccccc4)c(=O)n3[C@H]2[C@H](O)[C@@H]2O[C@H]12 -0.323
CC(=O)OC[C@H]1O[C@H](CC=NOCC[C@@H]2C=C[C@H](OC(C)=O)[C@@H](COC(C)=O)O2)C=C[C@@H]1OC(C)=O 0.645
CCCNC(=O)OC[C@H]1O[C@H](CCON=C[C@@H](C)[C@H](OCc2ccccc2)C(C)C)C=C[C@@H]1Oc1ccc(OC)cc1 -0.103
CC(CCC(=O)OC[C@H]1O[C@H](C#Cc2ccccc2)C=C[C@@H]1Oc1ccc(C)cc1)=NOC(C)CN1CCCCc2nc(C)c(C)cc21 (stereo partly specified) -0.131
CCN1C(=O)[C@H]2[C@H]3[C@H](O)[C@H](O)CC(=NNC(=O)OCc4ccccc4)[C@H]3CC[C@H]2C1=O -1.89
CO[C@@H](C(C)C)[C@@H](C)C1OC(=O)CC1O (stereo partly specified) 0.486
CC(C)=NOC(C)CN1CCCc2nc(C)c(C)cc21 (stereo unspecified) -0.477
CO[C@@H]1[C@H](O)CO[C@H]1C=Cc1ccccc1 -0.0624
COc1ccc(O[C@H]2C=C[C@@H](C#Cc3ccccc3)O[C@@H]2CO)cc1 0.311
CC(CCC(=O)OC[C@H]1O[C@H](C#Cc2ccccc2)C=C[C@@H]1Oc1ccc(C)cc1)=NOC[C@@H](C)[C@H](OCc1ccccc1)C(C)C -0.321
CC(CCN1CCc2nc(-c3ccccc3)c(-c3ccccc3)cc2C1)=NOC(C)CN1CCCc2nc(C)c(C)cc21 (stereo unspecified) -0.115
CCOC(=O)[C@H](CC(C)C)NC(=O)CCC1CC(OC(=O)NCc2ccc3c(c2)OCO3)CC2(CCCC(COC(=O)NCCc3ccc(Cl)cc3)O2)O1 (stereo partly specified) 0.386
CC(=O)OC[C@H]1O[C@@H](ON=C(C)CCC(=O)OC[C@H]2O[C@H](C#Cc3ccccc3)C=C[C@@H]2Oc2ccc(C)cc2)[C@H](OC(C)=O)[C@@H](OC(C)=O)[C@@H]1OC(C)=O -0.446
CC(C)CON=C1C[C@@H](O)[C@@H](O)[C@@H]2[C@@H]3C(=O)N(c4ccc(F)cc4F)C(=O)[C@@H]3CC[C@@H]12 -0.177
CCOC(=O)CCN1C(=O)[C@H]2[C@H]3[C@H](O)[C@H](O)CC(=NO[C@@H]4O[C@H](CO)[C@@H](O)[C@H](O)[C@H]4O)[C@H]3CC[C@H]2C1=O 0.131
CCOC(=O)[C@H](Cc1ccccc1)NC(=O)CCC1CC(OC(=O)NCc2cccc3ccccc23)CC2(CCCC(COC(=O)NCCc3ccc(Cl)cc3)O2)O1 (stereo partly specified) -1.37
CCN1C(=O)[C@H]2[C@H]3[C@H](O)[C@H](O)CC(=NOC[C@@H](O)COCc4ccco4)[C@H]3CC[C@H]2C1=O 0.537
C#CCCCON=C1C[C@@H](O)[C@@H](O)[C@@H]2[C@@H]3C(=O)N(C4CCCCC4)C(=O)[C@@H]3CC[C@@H]12 0.0164
COC(=O)[C@H](CCSC)NC(=O)CC=C[C@@H](C)CO 0.193
CCc1cc2c(nc1CC)CCN(CCC(C)=NO[C@@H]1O[C@H](COC(C)=O)[C@@H](OC(C)=O)[C@H](OC(C)=O)[C@H]1OC(C)=O)C2 -1.13
CO[C@H]1COC(=O)[C@H](C)COC(=O)[C@H](C)NC(=O)CC=C[C@H]1C 0.25
COC(=O)[C@H](C)NC(=O)CCC1CC(OC(=O)NCc2ccc3c(c2)OCO3)CC2(CCCC(COC(=O)NCCCN3CCCC3=O)O2)O1 (stereo partly specified) -0.37
COc1ccc(COC(=O)NN=C2C[C@@H](O)[C@@H](O)[C@@H]3[C@@H]4C(=O)N(C[C@@H]5CCCO5)C(=O)[C@@H]4CC[C@@H]23)cc1 1.08
COc1ccc(COC(=O)NN=C2C[C@@H](O)[C@@H](O)[C@@H]3[C@@H]4C(=O)N(C(C)(C)C)C(=O)[C@@H]4CC[C@@H]23)cc1 0.244
CCOC(=O)[C@H](CC(C)C)NC(=O)CCC1CC(OC(=O)NCc2ccc3c(c2)OCO3)CC2(CCCC(COC(=O)NCc3ccccc3)O2)O1 (stereo partly specified) -0.729
CC(C)[C@H](NC(=O)OC(C)(C)C)[C@@H](O)CC(=O)C(C)(C)C 0.14
